Data reported in the supplement of paper PMC12669032.
Values without a mark were called inactive.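 How the source made its calls: active = AUC reduced over 20% with Padj below 0.05 in at least 2 of 3 replicates; inactive = otherwise.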

What was measured:
Assay in all cases: growth AUC relative to DMSO control (median of replicates) (fraction); higher = more growth (less inhibition), active = hit call of the paper
Conditions in all cases: 20 µM; 24 h
[1] = tested on: Akkermansia muciniphila
How it was run: (§1)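 For each compound at 20 µM (1% DMSO), gut bacterial monocultures seeded at OD600 0.05 grew anaerobically in mGAM at 37 °C in round-bottom 96-well plates. Hourly OD600 readings over 24 h gave growth curves whose minimum OD was set to 0. Area under these curves was normalised to the plate median of solvent-only wells, or to row and column medians on the industrial chemical plate. Values are medians of three biological replicates grown on separate days.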

[2] = tested on: Bacteroides caccae
How it was run: as §1

[3] = tested on: Bacteroides clarus
How it was run: as §1

[4] = tested on: Bacteroides dorei
How it was run: as §1

[5] = tested on: Bacteroides stercoris
How it was run: as §1

[6] = tested on: Bacteroides thetaiotaomicron
How it was run: as §1

[7] = tested on: Bacteroides uniformis
How it was run: as §1

[8] = tested on: Bifidobacterium longum subsp. longum
How it was run: as §1

[9] = tested on: Clostridium difficile
How it was run: as §1

[10] = tested on: Collinsella aerofaciens
How it was run: as §1

SMILES | growth AUC [1] | growth AUC [2] | growth AUC [3] | growth AUC [4] | growth AUC [5] | growth AUC [6] | growth AUC [7] | growth AUC [8] | growth AUC [9] | growth AUC [10]
CCNc1nc(N)[nH]c(=O)n1 | 1.01 | 1.01 | 0.998 | 1.01 | 1.03 | 0.998 | 1.02 | 0.986 | 0.999 | 1.04
COCC(=O)N(c1c(C)cccc1C)C(C)C(=O)O (stereo not given) | 1.09 | 0.998 | 1 | 1.01 | 1.13 | 1.04 | 0.997 | 0.951 | 0.95 | 1.08
CC(C)C(O)(c1ccc(OC(F)(F)F)cc1)c1cncnc1 (stereo not given) | 0.853 | 1 | 0.938 | 0.991 | 1.22 | 0.939 | 0.972 | 1.03 | 0.985 | 1.03
CC(C)Nc1nc(N)nc(Cl)n1 | 0.991 | 1.03 | 1.03 | 1.01 | 1.07 | 1.04 | 1.01 | 1 | 1.03 | 1.02
O=C(O)CCCc1c[nH]c2ccccc12 | 1.13 | 1.01 | 1.01 | 0.776 | 0.994 | 0.971 | 0.979 | 1.01 | 1.01 | 0.954
NC(=O)C1CO1 (stereo not given) | 0.657 (active) | 0.982 | 0.971 | 0.864 | 0.586 (active) | 0.972 | 0.912 | 0.929 | 1.01 | 0.933
COC(=O)C(C)Oc1ccc(Oc2ccc(C(F)(F)F)cn2)cc1 (stereo not given) | 1.14 | 0.979 | 0.992 | 0.948 | 1.23 | 0.965 | 0.968 | 1.02 | 1.01 | 0.979
C/C=C/C(=O)Oc1c(C(C)CCCCCC)cc([N+](=O)[O-])cc1[N+](=O)[O-] (mixture of isomers) | 1 | 0.285 (active) | 0.0314 (active) | 0.0151 (active) | 0.0105 (active) | 0.569 (active) | 0.448 (active) | 0.289 (active) | 0.0443 (active) | 0.789 (active)
c1ccc(CNc2ncnc3nc[nH]c23)cc1 | 1.07 | 1.02 | 0.992 | 0.983 | 0.995 | 1.03 | 1.06 | 0.975 | 0.932 | 1
CCc1cc(C(=O)O)cc(CC)c1C1C(=O)N2CCOCCN2C1=O | 1.02 | 1.04 | 1.03 | 1.05 | 1.07 | 0.999 | 1.02 | 1.04 | 0.976 | 1.03
COc1ccc(NC(=O)N(C)C)cc1Cl | 0.982 | 0.975 | 1 | 1.01 | 0.891 | 0.995 | 1.02 | 1.11 | 0.995 | 0.94
O=[N+]([O-])c1ccc(O)cc1 | 1.02 | 1.01 | 0.994 | 1.01 | 1.11 | 1.02 | 1.01 | 0.96 | 1.02 | 1.05
CCCOC(=O)c1ccc(O)cc1 | 0.879 | 0.979 | 0.986 | 1.02 | 0.993 | 0.989 | 0.984 | 1.01 | 0.98 | 1.01
O=C(Nc1ccc(Cl)cc1C(O)c1ccccc1)c1ccncc1 (stereo not given) | 1.04 | 0.985 | 0.946 | 1.01 | 0.878 | 0.97 | 0.987 | 1.01 | 0.982 | 0.994
Cc1ccc2c(c1)[C@H](Nc1nc(N)nc(C(C)F)n1)[C@@H](C)C2 (stereo not given in full) | 0.985 | 1 | 0.969 | 0.989 | 1.08 | 0.975 | 0.948 | 1.03 | 0.998 | 1.01
CC(C)(NC(=O)NCc1ccccc1Cl)c1ccccc1 | 1.12 | 1 | 1.03 | 0.925 | 0.951 | 1.02 | 0.983 | 1.08 | 1.01 | 0.96
c1ccc(Nc2ccccc2)cc1 | 0.883 | 1.01 | 0.94 | 1.03 | 0.951 | 1 | 0.981 | 0.953 | 0.999 | 1.01
Nc1ccc(S(=O)(=O)Nc2cnc3ccccc3n2)cc1 | 0.923 | 1.01 | 0.99 | 1.02 | 1.01 | 0.946 | 0.984 | 1.12 | 0.975 | 0.982
Cc1nc(C(F)(F)F)c(C(=O)Nc2c(Br)cc(OC(F)(F)F)cc2Br)s1 | 1.05 | 0.984 | 0.98 | 0.946 | 1.06 | 0.945 | 0.986 | 1 | 1.03 | 1.01
COc1ccc(Oc2ccc(NC(=O)N(C)C)cc2)cc1 | 0.887 | 1 | 0.958 | 0.98 | 0.951 | 0.982 | 0.948 | 0.957 | 0.99 | 1
CC(C)OC(=O)N[C@H](C(=O)N[C@H](C)c1nc2ccc(F)cc2s1)C(C)C | 1.17 | 0.963 | 0.997 | 0.934 | 0.982 | 1.01 | 0.93 | 1.06 | 0.942 | 0.964
S=C([S-])NCCNC(=S)[S-].S=C([S-])NCCNC(=S)[S-].[Mn+2].[Zn+2] | 0.974 | 1.02 | 1.1 | 1.06 | 1.06 | 0.975 | 1.07 | 1.03 | 0.994 | 1.03
CN(C)C(=O)SCCCCOc1ccccc1 | 0.993 | 0.957 | 0.967 | 0.99 | 0.915 | 0.973 | 0.992 | 0.984 | 0.983 | 0.993
S=C([S-])NCCNC(=S)[S-].[Zn+2] | 1.16 | 1.05 | 0.989 | 0.999 | 0.983 | 0.978 | 1.03 | 0.995 | 0.972 | 0.992
Oc1ccc2ccccc2c1N=Nc1ccccc1 | 1 | 0.973 | 1.01 | 0.977 | 0.972 | 1 | 1 | 0.942 | 0.991 | 0.917
Cc1cccc(C)c1N(CC(=O)O)C(=O)CS(=O)(=O)[O-].[Na+] | 0.891 | 1.01 | 0.939 | 0.998 | 0.888 | 1.01 | 1 | 0.938 | 1.05 | 0.973
Cc1cccc(C)c1N(CCSCC(O)C(=O)[O-])C(=O)CO.[Na+] (stereo not given) | 1.15 | 0.993 | 1.02 | 0.907 | 1.01 | 0.98 | 1.01 | 1.05 | 0.992 | 0.913
CNC(=O)/C(=N/OC)c1ccccc1COc1cc(C)ccc1C | 0.923 | 1 | 0.94 | 1.01 | 1.01 | 0.946 | 0.962 | 0.972 | 0.987 | 0.968
